Values joined by “and” are separate entries in the source; they are usually repeats but may differ in a detail not shown here. Identical values can stand only once. This is part of a sample that, as a whole, favours compounds with a hit. Of some 79,000 tested, about 15% had one in any assay. The source holds several records for some structures; these can differ, active in one and inactive in another. Active and inactive are the calls of the source. Cut-off read from the data, not from the text of the source: active = growth inhibition above about 70%; inactive = the rest.

Test [1] can be described thus: NCI Yeast Anticancer Drug Screen. Data for the rad50 strain (AID 155).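 Note: 0% = growth of vehicle-only cultures of the same strain.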 As to conditions: S. cerevisiae rad50 strain growth inhibition, stronger effect = higher value. In a few lines: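 Genetically altered yeast (DNA repair pathway); compound treatment; growth inhibition vs vehicle ctrl.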
A short description of test [2]: NCI Yeast Anticancer Drug Screen. Data for the mec2-1 strain (AID 157). As to conditions: S. cerevisiae mec2-1 strain, stronger effect = higher value. In a few lines: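 Mutant yeast (mec2-1) grown with compound; growth inhibition relative to vehicle control reported.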
Test [3] can be described thus: NCI Yeast Anticancer Drug Screen. Data for the sgs1 mgt1 strain (AID 161).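 Note: 0% = growth of cultures given vehicle only.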 The note with it: S. cerevisiae sgs1 mgt1 strain, stronger effect = higher value. A digest of the protocol:
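Yeast cells carrying a defined DNA-repair defect were exposed to test compounds. Growth inhibition was measured relative to vehicle-treated controls.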

A short description of test [4]: NCI Yeast Anticancer Drug Screen. Data for the cln2 rad14 strain (AID 165).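 Note: 0% = growth equal to vehicle treated cultures.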 The note with it: S. cerevisiae cln2 rad14 strain, stronger effect = higher value. In a few lines:
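Readout is yeast growth inhibition versus vehicle-treated controls, using a strain with cln2 and rad14 alterations exposed to compound.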

A short description of test [5]: NCI Yeast Anticancer Drug Screen. Data for the bub3 strain (AID 167). As to conditions: S. cerevisiae bub3 mutant strain, stronger effect = higher value. In a few lines: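 Yeast carrying a defined mutation is treated with each compound, and growth is compared with that of vehicle-exposed cells to give inhibition.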
Test [6] can be described thus: NCI Yeast Anticancer Drug Screen. Data for the mlh1 rad18 strain (AID 175). As to conditions: S. cerevisiae mlh1 rad18 strain growth inhibition, stronger effect = higher value. A digest of the protocol:
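Genetically defined yeast (DNA repair-deficient) exposed to compounds; growth inhibition determined relative to vehicle.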

Setting [7] is: at 5.0 µM (retest, dose inferred, filed as 0.5).
[8] abbreviates: at 50.0 µM (retest, dose inferred, filed as 5.0).

Turning to `CCCCCCN(CCCCCC)C(=O)C1=C(C)NC(C)=C(C(=O)N(CCCCCC)CCCCCC)C1`, the growth inhibition in test [1] (setting [7]) was 1% (inactive); in test [1] (setting [8]), 15% (inactive); in test [1] (at 50.0 µM), 56.4% (inactive); in test [2] (setting [7]), -16% (inactive); in test [2] (setting [8]), -3% (inactive); in test [2] (at 50.0 µM), 4.4% (inactive). In addition, the growth inhibition in test [3] (setting [7]) was -8% (inactive); in test [3] (setting [8]), -1% (inactive); in test [3] (at 50.0 µM), 85.2% (active); in test [4] (setting [7]), 33% (inactive); in test [4] (setting [8]), 14% (inactive); in test [4] (at 50.0 µM), 0.5% (inactive). The growth inhibition in test [5] (setting [7]) was -5% (inactive); in test [5] (setting [8]), 17% (inactive); in test [5] (at 50.0 µM), 34.9% (inactive); in test [6] (setting [7]), -1% (inactive); in test [6] (setting [8]), -13% (inactive); in test [6] (at 50.0 µM), 59% (inactive).
Take `c1ccc(-c2cnc(-c3ccc(-c4ncc(-c5ccccc5)o4)cc3)o2)cc1`: the growth inhibition is -13% (inactive) in test [1] (setting [7]); -8% (inactive) in test [1] (setting [8]); -8.4% (inactive) in test [1] (at 50.0 µM); -6% (inactive) in test [2] (setting [7]); -17% (inactive) in test [2] (setting [8]); -27.4% (inactive) in test [2] (at 50.0 µM). Also, the growth inhibition in test [3] (setting [7]) was -23% (inactive); in test [3] (setting [8]) it was -11% (inactive); in test [3] (at 50.0 µM), -47.8% (inactive); in test [4] (setting [7]), -11% (inactive); in test [4] (setting [8]), -10% (inactive); in test [4] (at 50.0 µM) it was 91% (active). Moreover, the growth inhibition is 0% (inactive) in test [5] (setting [7]); 5% (inactive) in test [5] (setting [8]); -32.6% (inactive) in test [5] (at 50.0 µM); 5% (inactive) in test [6] (setting [7]); -10% (inactive) in test [6] (setting [8]); -20.6% (inactive) in test [6] (at 50.0 µM).
For `Nc1cc(F)c2c(c1)Cc1ccccc1-2`, the growth inhibition in test [1] (setting [7]) is 1% (inactive); in test [1] (setting [8]), 95% (active); in test [1] (at 50.0 µM) it was 84.3% (active); in test [2] (setting [7]), -3% (inactive); in test [2] (setting [8]), 60% (inactive); in test [2] (at 50.0 µM) it was 39.2% (inactive). Further, the growth inhibition in test [3] (setting [7]) was -6% (inactive); in test [3] (setting [8]), 84% (active); in test [3] (at 50.0 µM), 82.7% (active); in test [4] (setting [7]) it was 8% (inactive); in test [4] (setting [8]) it was 32% (inactive); in test [4] (at 50.0 µM), 23.7% (inactive). Moreover, the growth inhibition in test [5] (setting [7]) was 9% (inactive); in test [5] (setting [8]), 92% (active); in test [5] (at 50.0 µM) it was 71% (active); in test [6] (setting [7]) it was 12% (inactive); in test [6] (setting [8]) it was 97% (active); in test [6] (at 50.0 µM) it was 58.1% (inactive).
Take `Cc1c(-c2ccccc2)ccnc1/C=N/NC(N)=S`: the growth inhibition in test [1] (setting [7]) was 29% (inactive); in test [1] (setting [8]) it was 42% (inactive); in test [1] (at 50.0 µM) it was 48.1% (inactive); in test [2] (setting [7]), 9% (inactive); in test [2] (setting [8]) it was 53% (inactive); in test [2] (at 50.0 µM) it was 79% (active). The growth inhibition in test [3] (setting [7]) is 43% (inactive); in test [3] (setting [8]) it was 58% (inactive); in test [3] (at 50.0 µM), 65.7% (inactive); in test [4] (setting [7]), 39% (inactive); in test [4] (setting [8]), 39% (inactive); in test [4] (at 50.0 µM) it was 54.4% (inactive). The growth inhibition in test [5] (setting [7]) is 49% (inactive); in test [5] (setting [8]) it was 45% (inactive); in test [5] (at 50.0 µM) it was 80.7% (active); in test [6] (setting [7]) it was 18% (inactive); in test [6] (setting [8]), 36% (inactive); in test [6] (at 50.0 µM) it was 82% (active).
For the compound `c1cc2c3c(cccc3c1)-c1cnccc1-2`, the growth inhibition in test [1] (setting [7]) was 31% (inactive); in test [1] (setting [8]), 54% (inactive); in test [1] (at 50.0 µM), 91.1% (active); in test [2] (setting [7]), 36% (inactive); in test [2] (setting [8]), 84% (active); in test [2] (at 50.0 µM), 92.7% (active). For the same compound, the growth inhibition in test [3] (setting [7]) is -6% (inactive); in test [3] (setting [8]), 97% (active); in test [3] (at 50.0 µM), 92.9% (active); in test [4] (setting [7]), 48% (inactive); in test [4] (setting [8]), 97% (active); in test [4] (at 50.0 µM) it was 90.8% (active). For the same compound, the growth inhibition is 16% (inactive) in test [5] (setting [7]); 98% (active) in test [5] (setting [8]); 92.3% (active) in test [5] (at 50.0 µM); 35% (inactive) in test [6] (setting [7]); 73% (active) in test [6] (setting [8]); 91.8% (active) in test [6] (at 50.0 µM).
With `OCC1OC(Sc2ncc[nH]2)C(O)C(O)C1O` (stereo unspecified), the growth inhibition in test [1] (setting [7]) is -12% (inactive); in test [1] (setting [8]), 4% (inactive); in test [1] (at 50.0 µM), 5.1% (inactive) and 4.95% (inactive); in test [2] (setting [7]) it was -1% (inactive); in test [2] (setting [8]) it was -10% (inactive); in test [2] (at 50.0 µM), -7.25% (inactive) and -9.95% (inactive). The growth inhibition in test [3] (setting [7]) was -30% (inactive); in test [3] (setting [8]) it was -11% (inactive); in test [3] (at 50.0 µM), -4.55% (inactive) and -7.65% (inactive); in test [4] (setting [7]), 11% (inactive); in test [4] (setting [8]) it was 3% (inactive); in test [4] (at 50.0 µM), 4.15% (inactive) and 44.2% (inactive). The growth inhibition in test [5] (setting [7]) is 0% (inactive); in test [5] (setting [8]), 0% (inactive); in test [5] (at 50.0 µM) it was -1.3% (inactive) and -3.2% (inactive); in test [6] (setting [7]) it was -18% (inactive); in test [6] (setting [8]) it was -14% (inactive); in test [6] (at 50.0 µM), -17.8% (inactive) and -16.8% (inactive).
As for `c1ccc(CSC(SCc2ccccc2)(c2ccccc2)c2ccccc2)cc1`, the growth inhibition in test [1] (setting [7]) is 30% (inactive); in test [1] (setting [8]) it was 88% (active); in test [1] (at 50.0 µM), 14.4% (inactive) and 72% (active); in test [2] (setting [7]), 13% (inactive); in test [2] (setting [8]), 93% (active); in test [2] (at 50.0 µM), 5.7% (inactive) and 63.5% (inactive). For the same compound, the growth inhibition in test [3] (setting [7]) was 2% (inactive); in test [3] (setting [8]), 90% (active); in test [3] (at 50.0 µM), 14.8% (inactive) and 76.8% (active); in test [4] (setting [7]), 11% (inactive); in test [4] (setting [8]) it was 87% (active); in test [4] (at 50.0 µM), 18.2% (inactive) and 65.3% (inactive). The growth inhibition is -16% (inactive) in test [5] (setting [7]); 83% (active) in test [5] (setting [8]); 15.4% (inactive) and 74.8% (active) in test [5] (at 50.0 µM); 22% (inactive) in test [6] (setting [7]); 92% (active) in test [6] (setting [8]); 13.7% (inactive) and 81.3% (active) in test [6] (at 50.0 µM).

These data come from PubChem BioAssay (NCI).
